About 83,000 compounds went through this panel and 20% of them were active in at least one assay; those are over-represented in the sample as a whole.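 Method: cells in 96-well plates; compound added at one concentration; 48 h incubation; percent growth measured; values under 10 scored active.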 The source made the active and inactive calls.

In this assay the test system is HL-60(TB) leukemia. Briefly: NCI-60 one-dose screen, 48 h (100 = growth as untreated, 0 = no growth, -100 = all killed). The settings on record: 10 µM unless noted.
Consider `O=C(CCN1CCCC1)Nc1ccc2c(NCCc3ccccc3)c3ccccc3nc2c1`, for which the growth is -58% (active).

Regarding `CC(C)COc1nc2c(c(=O)n(C)c(=O)n2C)n1C`, the growth was 97% (inactive).

With `NS(=O)(=O)c1ccc(Nc2nc(O)c(/C=C3\C=Nc4ccccc43)s2)cc1`, the growth is 95.4% (inactive).

With `CCSc1ccc([C@@H]2[C@@H](O)C(=O)N2c2cc(OC)c(OC)c(OC)c2)cc1`, the growth is -35.4% (active).

Turning to `CCN(CC)c1ccc(C(=O)c2ccccc2)cc1`, the growth is 87.4% (inactive).

Turning to `CO[C@H](C(=O)[C@@H](O)[C@@H](C)O)[C@@H]1Cc2cc3cc(O[C@H]4C[C@@H](O[C@H]5C[C@@H](O)[C@H](O)C(C)O5)[C@H](O)C(C)O4)c(C)c(O)c3c(O)c2C(=O)[C@H]1O[C@H]1C[C@@H](O[C@H]2C[C@@H](O[C@H]3C[C@@H](OC)[C@H](O)C(C)O3)[C@@H](O)C(C)O2)C(O)(O)C(C)O1` (stereo not given in full), the growth was 26.8% (inactive).

As for `Clc1ccc(-c2nc(-c3cccs3)cn3ccnc23)cc1`, the growth was 98.8% (inactive).

As for `CCC([N+](=O)[O-])S(=O)(=O)c1ccc(C)cc1` (stereo not given), the growth was 132% (inactive).

Regarding `CC(C)(C)c1ccc(N2CSC(=S)N(c3ccc(C(C)(C)C)cc3)C2)cc1`, the growth was 92.7% (inactive).

Regarding `O=C(Nc1ccc(Br)cc1F)c1cc(I)ccc1O`, the growth was -33.3% (active).

Take `O=C1CC(N2C(=O)/C(=C/C(Cl)=C\c3ccc([N+](=O)[O-])cc3)SC2=S)C(=O)N1c1ccc(O)cc1` (stereo not given): the growth is -18.7% (active).

In the case of `CCN(CC)S(=O)(=O)c1ccc(S(=O)(=O)N2CCC[C@@H](C(=O)N3CCN(C(=O)OC(C)(C)C)CC3)C2)cc1`, the growth is 70.5% (inactive).

With `C=C(C)[C@@H]1CC[C@]2(C(N)=O)CC[C@]3(C)[C@H](CC[C@@H]4[C@@]5(C)CC[C@H](O)C(C)(C)[C@@H]5CC[C@]43C)[C@@H]12`, the growth was 1.17% [100 µM] (active).

With `COc1ccc(-c2[nH]c3ccccc3c2C=C(C#N)C#N)cc1`, the growth is -48.9% (active).

On to `COc1ccc(Nc2ncc(I)c(NCCCNC(=O)C3CCC3)n2)cc1`, for which the growth was -37.6% (active).

Turning to `COC(=O)C(OC(C)=O)C(OC(C)=O)c1ccc(OC)c(OC)c1` (stereo not given), the growth is 81.3% (inactive).

Consider `O=C(NCCCl)Nc1ncccc1OCc1ccccc1`, for which the growth is 90% (inactive).

Consider `CC(C)Cn1c2c(c(=S)[nH]c1=O)CCC2`, for which the growth is 107% (inactive).

`CN(C)C(=S)N(C)C`: the growth was 86.6% (inactive).

Take `O=C1Nc2ccccc2C12Nc1cc(Cl)ccc1S2` (stereo not given): the growth was 71.6% (inactive).

Consider `COc1cc(/C=C/C(=O)CC(=O)/C=C/c2ccc(OC(=O)CCNC34CC5CC(CC(C5)C3)C4)c(OC)c2)ccc1OC(=O)CCNC12CC3CC(CC(C3)C1)C2`, for which the growth was -24% (active).

Take `Brc1cccc(-c2cc(-c3ccc4c(c3)OCCO4)[nH]n2)c1`: the growth was 12.3% [25 µM] (inactive).

As to `CC(C)(C)c1nn(-c2ccccc2)c2c1C(=O)CSC(c1ccc3c(c1)OCO3)N2` (stereo not given), the growth was 89.5% (inactive).

Regarding `COC(=O)[C@@]12CC[C@@H](C)[C@]3(C[C@@H](c4ccoc4)OC3=O)[C@H]1CC[C@@H]1O[C@@]12C`, the growth is 104% (inactive).

Turning to `O=C1/C(=C/c2cccs2)CCC/C1=C\c1cccs1`, the growth was 93.8% (inactive).

For the molecule `O=C(O)c1nn(-c2ccc(Cl)cc2)nc1N1CCCC1`, the growth was 97% (inactive).

`CCN(CC)CCCNc1nc2ccccc2c2c(=O)c3cc(Cl)ccc3sc12`: the growth was 64.5% (inactive).

On to `COc1ccc(C2c3ccc4ccccc4c3Oc3ncn(CCCn4ccnc4)c(=N)c32)cc1OC` (stereo not given), for which the growth is 40.7% (inactive).

On to `CN1CCN(Cc2ccc(NC(=O)c3cncc(C#Cc4cnc(N)cc4C#N)c3)cc2C(F)(F)F)CC1`, for which the growth was 4.46% (active).

Turning to `CCCCCCCOc1cccc(/C=C2/C(=O)N=C3SCCCN32)c1`, the growth was 95.2% (inactive).

Consider `C=C(C)[C@@H]1CC[C@]2(C(=O)OC)CC[C@]3(C)[C@H](CC[C@@H]4[C@@]5(C)CC/C(=N\OCCC(=NCCC#N)NOCCC#N)C(C)(C)[C@@H]5CC[C@]43C)[C@@H]12`, for which the growth is 0.897% [100 µM] (active).

Turning to `O=c1oc2ccc(I)cc2c(=O)n1-c1ccc(F)cc1F`, the growth is -4.05% (active).

For the molecule `C#CCOc1cccc(Nc2ncnc3c2ncn3C2CCN(C(=O)CCl)C2)c1` (stereo not given), the growth was -56.3% (active).

As for `O=C(O)CCN1C(=O)/C(=C/C(Cl)=C/c2ccccc2)SC1=S`, the growth is 5.78% (active).

Regarding `Cc1ccc2[nH]c(=O)c3c(c2c1)OC(N)=C(C#N)C31c2cc(Br)ccc2-c2ccc(Br)cc21`, the growth is 85.7% (inactive).

Take `COc1cc(Cl)cc(-c2nn(C(=O)NS(=O)(=O)c3ccc(Cl)cc3)cc2-c2ccncc2)c1`: the growth was 94.8% (inactive).

Take `C/C=C(/C)C(=O)OC1C=C(CO)C(=O)C(OC(=O)C2(C)OC2C)C1C(C)C` (stereo not given): the growth is -24.9% (active).

Consider `O=C(NNC(=O)c1ccc(NC(=O)c2ccccn2)cc1)Nc1ccc2ccccc2c1`, for which the growth is 105% (inactive).

As for `O=C1NC(=S)NC(=O)C1=Cc1cn(Cc2ccccn2)c2ccccc12`, the growth was 32.5% (inactive).

Regarding `O=S(=O)(O)c1ccc(N=Nc2ccc(N=Nc3cccc4ccccc34)c(S(=O)(=O)O)c2)cc1`, the growth was 105% (inactive).

The values are drawn from PubChem BioAssay (NCI).
